Results published in PubChem BioAssay (EPA / NIEHS).
The source made the active and inactive calls. Rule for the calls: active = hit-call score of the fitted dose curve at least 0.9, where 1 is the maximum; inactive = score below 0.9.

Read-out: Early growth response protein 1 (EGR1) transcription factor, EGR1 (gene 1958)
Test: LTEA_HepaRG_EGR1: Life Technologies and Expression Analysis (LTEA) Assay for Early growth response protein 1 (EGR1) transcription factor using HepaRG (AID 2283490)
Conditions: mRNA level, 48 h; actives raise or lower the signal
Description: LTEA_HepaRG is a cell based, multiplexed-readout assay that uses HepaRG, a human liver cell line, with measurements taken at 48 hours after chemical dosing on a 96-well plate.LTEA_HepaRG_EGR1 is one of 102 assay component(s) measured in the LTEA HepaRG cell culture assay. It is a marker of Cell proliferation, survival, death.Data from the assay component LTEA_HepaRG_EGR1 was analyzed into 1 endpoint. This assay endpoint, LTEA_HepaRG_EGR1, was analyzed with bidirectional fitting relative to DMSO as the negative control and baseline of activity. Using a type of inducible reporter, measures of mRNA induction for gain or loss-of-signal activity can be used to understand regulation of transcription factor activity. To generalize the intended target to other relatable targets, this assay endpoint is annotated to the dna binding intended target family, where the subfamily is zinc finger.
A total of 1060 chemcials from the ToxCast library were tested in eight-point concentration-response experiments. Cell culture and cytotoxicity assays were conducted at Thermo Fisher Scientific's Custom Services facility (Madison, WI). A single lot of human HepaRG cells (Thermo Fisher Scientific, Frederick, MD) was used for the cell culture experiments. 96-well format collagen type I coated plates of human HepaRG cells were prepared using established methods. Briefly, cryopreserved HepaRG cells were thawed, plated at a density of approximately 100,000 cells/well in HepaRG Thaw, Plate, and General Purpose media (HPRG770, Thermo Fisher Scientific), and incubated for 48 hours. 0.5% DMSO was selected as vehicle control to balance the requisite need of DMSO in HepaRG cultures to maintain differentiation (for example, baseline metabolism, proportions of hepatocytes vs. cholangiocytes), while enabling further hepatic receptor pathway activation (for example, PXR and CAR) in response to chemical exposure. 48 hours after plating, the culture medium was replaced with HepaRG Serum-Free Incudtion Media. Cells were exposed to each test chemical in duplicate and maintained in CO2 incubators for another 48 hours. Chemical plates were thawed to room temperature and 200x concentrations of treatment groups were prepared. 8-point conentration-reponse curves were made with the highest exposure at 100 uM, followed by half-log dilutions, all in 0.5% DMSO. Each test plate contained variouse controls, induction positive controls (1mM phenobarbital), cytotoxicity positive controls ([…] aflatoxin B1), vehicle controls (0.5% DMSO), and total lysis controls (0.5% DMSO). Cell morphology images were taken using an Essen IncuCyte FLR automated microscope, with six 96-well plates imaged in about 24 minutes. Images were captured and exported and JPEG files. Spent culture media was transfered to black-well plates for the LDH assay, and remaining media was sorted at -80 C for later use. Cells were treated with RLT buffer and frozen until shipped for gene expression analysis. Total RNA was isolated from the cell suspension in 75 uL of Buffer RLT (Qiagen, Germantown, MD 20874) by Quintiles/Expression Analysis (Durham, NC) using a custom isolation procedure. Total RNA from each plate well was transferred to a preamplification plate. Fluidigm's 96.96 Dynamic ArrayTM (Fluidigm, Amsterdam, the Netherlands) technology was used for gene expression analyses by quantitative reverse transcription polymerase chain reaction (qRT-PCR, performed by Quintiles/Expression Analysis, Durham, NC)89. Standard TaqManTM Assays (Applied Biosystems/ThermoFisher Scientific, Foster City, CA) were used to assess the expression of 93 genes selected based on their selectivity and sensitivity to important hepatic receptors known to be modulated by environmental chemicals; importance in human hepatocyte functionality; and hepatotoxicity. […]

Row | Structure (SMILES) | outcome | AC50
1 | CCOP(=S)(OCC)OC(Cl)C(Cl)(Cl)Cl (stereo not given) | inactive | 
2 | CC1(C(=O)Nc2ccc(O)c(Cl)c2Cl)CCCCC1 | inactive | 
3 | O=C(O)c1cc(Oc2ccc(C(F)(F)F)cc2Cl)ccc1[N+](=O)[O-] | inactive | 
4 | CCOP(=S)(OCC)SCCSCC | inactive | 
5 | CON=C(C(=O)OC)c1ccccc1CON=C(C)c1cccc(C(F)(F)F)c1 | inactive | 
6 | Cc1ccn2nc(S(=O)(=O)Nc3c(F)cccc3F)nc2n1 | inactive | 
7 | CC(=NC#N)N(C)Cc1ccc(Cl)nc1 | inactive | 
8 | COc1ccc(C(=CC(=O)N2CCOCC2)c2ccc(Cl)cc2)cc1OC | inactive | 
9 | CC(C)=CC1C(C(=O)OCN2C(=O)C3=C(CCCC3)C2=O)C1(C)C (stereo not given) | inactive | 
10 | FC(F)C(F)(F)OCC(Cn1cncn1)c1ccc(Cl)cc1Cl (stereo not given) |  | 11.1 µM (active)
11 | COP(=O)(NC(C)=O)SC (stereo not given) | inactive | 
12 | CCOP(=O)(NC(C)C)Oc1ccc(SC)c(C)c1 (stereo not given) | inactive | 
13 | CNC(=O)ON=C(C)SC | inactive | 
14 | Cc1cc(C2CC2)nc(Nc2ccccc2)n1 | inactive | 
15 | CN(C)[C@@H]1C(=O)C(C(N)=O)=C(O)[C@@]2(O)C(=O)C3=C(O)c4c(O)cccc4[C@@](C)(O)[C@H]3[C@H](O)[C@@H]12 | inactive | 
16 | CCC(=O)Nc1ccc(Cl)c(Cl)c1 | inactive | 
17 | CSC1=N[C@@](C)(c2ccccc2)C(=O)N1Nc1ccccc1 |  | 31.9 µM (active)
18 | CCC(=NOC/C=C/Cl)C1=C(O)CC(C2CCOCC2)CC1=O (stereo not given) | inactive | 
19 | CCc1cccc(CC)c1N(COC)C(=O)CCl | inactive | 
20 | S=C1NCCN1 | inactive | 

Row | Structure (SMILES) | outcome | AC50
21 | O=c1ccc(=O)[nH][nH]1 | inactive | 
22 | COP(=O)(OC)SCn1c(=O)oc2cc(Cl)cnc21 | inactive | 
23 | COc1cccc(C(=O)NN(C(=O)c2cc(C)cc(C)c2)C(C)(C)C)c1C | inactive | 
24 | CCc1cnc(C2=NC(C)(C(C)C)C(=O)N2)c(C(=O)O)c1 (stereo not given) | inactive | 
25 | CCOP(=S)(OCC)Oc1cc(C)nc(C(C)C)n1 | inactive | 
26 | C#CCC1=C(C)C(OC(=O)C2C(C=C(C)C)C2(C)C)CC1=O (stereo not given) |  | 49.8 µM (active)
27 | Nc1c(Cl)cc([N+](=O)[O-])cc1Cl |  | 31.8 µM (active)
28 | Nc1nc(N)nc(NC2CC2)n1 | inactive | 
29 | CCNc1nc(Cl)nc(NC(C)(C)C#N)n1 | inactive | 
30 | CSc1nnc(C(C)(C)C)c(=O)n1N | inactive | 
31 | CCOC(=O)CC(SP(=O)(OC)OC)C(=O)OCC (stereo not given) | inactive | 
32 | CCC(CC)Nc1c([N+](=O)[O-])cc(C)c(C)c1[N+](=O)[O-] | inactive | 
33 | CCOP(=S)(OCC)Oc1ccc2c(C)c(Cl)c(=O)oc2c1 | inactive | 
34 | CSc1nc(NC(C)C)nc(NC(C)C)n1 | inactive | 
35 | CCCSP(=O)(OCC)SCCC | inactive | 
36 | CCOP(=O)(SC(C)CC)N1CCSC1=O (stereo not given) | inactive | 
37 | CCCCOC(=O)[C@@H](C)Oc1ccc(Oc2ccc(C#N)cc2F)cc1 | inactive | 
38 | COc1cc(OC)nc(Sc2cccc(Cl)c2C(=O)O)n1 | inactive | 
39 | CC1=NNC(=O)N(/N=C/c2cccnc2)C1 | inactive | 
40 | CCCCOC(=O)c1ccccc1C(=O)O | inactive | 
